Test results as given in the supplement of paper PMC10849652.
About 7,900 targets were measured; listed, in parts, are those with a hit and a random draw of the rest. About 0.6% of all pairs of compound and target were hits.

Legend:
Assay in all cases: log2 fold change, soluble protein after heating vs DMSO (PISA); higher = thermal stabilisation; K562 cells, 10 uM, 30 min; active = over 0.2 and 3.5 SD of the protein, either way, in both replicates (recomputed)
[1] = compound: CN1CCN(CCOc2cc(OC3CCOCC3)c3c(Nc4c(Cl)ccc5c4OCO5)ncnc3c2)CC1 [saracatinib]
Summary of the method: (§1)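 Values are thermal stability changes relative to control samples and are taken from duplicates. They are stated as log2 fold changes. Before quantification by TMTpro 16plex LC-MS/MS with equalised channel sums, K562 cells at 2×10^6 cells/mL were treated with 10 μM compound for 30 min, heated in aliquots for 3 min across 48°C-58°C, pooled, extracted in PBS with 0.5% NP-40 at 4°C, and centrifuged at 21,000xg for 90 min to give the soluble supernatant.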

[2] = compound: CN1CCN(c2nc(C3=C(c4c[nH]c5ccccc45)C(=O)NC3=O)c3ccccc3n2)CC1 [sotrastaurin]
Summary of the method: as §1

[3] = compound: CN1CC[C@H](c2c(O)cc(O)c3c(=O)cc(-c4ccccc4Cl)oc23)[C@H](O)C1 [alvocidib]
Summary of the method: as §1

[4] = compound: CN1CCc2c(c3ccccc3n2Cc2ccc(C(=O)NO)cc2)C1 [Tubastatin A]
Summary of the method: as §1

[5] = compound: CNC(=O)C1=CC=CC=C1NC2=NC(=NC=C2Cl)NC3=C(C=C(C=C3)N4CCOCC4)OC
Summary of the method: as §1

[6] = compound: CNC(=O)c1ccc(Nc2ncc(C(F)(F)F)c(NCc3nccnc3N(C)S(C)(=O)=O)n2)cc1 [defactinib]
Summary of the method: as §1

[7] = compound: CNCc1ccc(-c2[nH]c3cc(F)cc4c3c2CCNC4=O)cc1 [rucaparib]
Summary of the method: as §1

[8] = compound: CNc1nc(-c2ccc3c(N)n[nH]c3c2)cc(N2C[C@@H](C(=O)NC3CCCCC3)CC[C@H]2C)n1
Summary of the method: as §1

[9] = compound: COC(=O)N[C@@H](C)CNc1nccc(-c2cn(C(C)C)nc2-c2cc(Cl)cc(NS(C)(=O)=O)c2F)n1 [encorafenib]
Summary of the method: as §1

[10] = compound: COC(=O)[C@H](CCSC)NC(=O)C1=C(C=C(C=C1)NC[C@H](CS)N)C2=CC=CC=C2
Summary of the method: as §1

Measured: log2 fold change

MEAK7 (UniProt Q6P9B6)
UniProt Q6P9B6, sequence (Q6P9B6 whole entry, looked up): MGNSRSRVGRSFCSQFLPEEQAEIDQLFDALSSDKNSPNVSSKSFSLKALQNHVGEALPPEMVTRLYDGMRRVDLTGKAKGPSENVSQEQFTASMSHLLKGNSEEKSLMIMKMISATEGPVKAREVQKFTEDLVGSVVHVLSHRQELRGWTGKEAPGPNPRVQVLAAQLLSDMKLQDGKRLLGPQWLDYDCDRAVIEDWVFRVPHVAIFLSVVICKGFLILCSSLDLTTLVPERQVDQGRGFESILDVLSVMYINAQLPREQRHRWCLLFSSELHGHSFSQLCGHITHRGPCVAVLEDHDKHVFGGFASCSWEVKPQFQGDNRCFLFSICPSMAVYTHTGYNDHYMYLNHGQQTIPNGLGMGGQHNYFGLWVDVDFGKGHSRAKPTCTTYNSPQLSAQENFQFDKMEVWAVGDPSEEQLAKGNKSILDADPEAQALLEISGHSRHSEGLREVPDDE
inactive: [1] 0.043 | [2] -0.004 | [3] -0.056 | [4] 0.028 | [5] -0.088 | [6] -0.041 | [7] 0.008 | [8] 0.026 | [9] 0.02 | [10] 0.088

IPO13 (UniProt O94829)
UniProt O94829, sequence (O94829 whole entry, looked up): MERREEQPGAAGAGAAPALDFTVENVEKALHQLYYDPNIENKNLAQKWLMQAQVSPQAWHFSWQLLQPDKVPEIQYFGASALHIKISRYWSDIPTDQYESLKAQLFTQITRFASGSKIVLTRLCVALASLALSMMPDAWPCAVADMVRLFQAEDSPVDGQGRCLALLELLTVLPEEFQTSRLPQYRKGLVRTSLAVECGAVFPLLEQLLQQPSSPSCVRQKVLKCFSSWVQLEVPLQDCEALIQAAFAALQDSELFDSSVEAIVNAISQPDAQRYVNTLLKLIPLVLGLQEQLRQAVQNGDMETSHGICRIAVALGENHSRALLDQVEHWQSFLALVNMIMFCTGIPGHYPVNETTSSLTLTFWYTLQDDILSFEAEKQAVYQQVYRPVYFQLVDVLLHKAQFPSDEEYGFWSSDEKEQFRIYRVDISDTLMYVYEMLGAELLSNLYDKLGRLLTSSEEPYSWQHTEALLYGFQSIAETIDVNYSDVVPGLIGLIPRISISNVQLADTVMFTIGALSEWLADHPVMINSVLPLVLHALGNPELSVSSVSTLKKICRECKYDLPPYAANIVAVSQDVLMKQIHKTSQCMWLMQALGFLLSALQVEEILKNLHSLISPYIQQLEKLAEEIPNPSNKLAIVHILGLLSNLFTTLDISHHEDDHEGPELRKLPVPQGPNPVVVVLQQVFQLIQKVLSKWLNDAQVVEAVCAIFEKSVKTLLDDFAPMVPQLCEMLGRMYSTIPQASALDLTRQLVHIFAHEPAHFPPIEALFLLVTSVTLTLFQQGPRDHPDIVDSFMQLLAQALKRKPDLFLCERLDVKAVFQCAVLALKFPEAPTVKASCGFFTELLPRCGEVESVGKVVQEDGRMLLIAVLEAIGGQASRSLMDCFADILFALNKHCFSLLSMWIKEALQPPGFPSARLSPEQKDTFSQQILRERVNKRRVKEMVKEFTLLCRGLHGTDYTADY
inactive: [1] 0.111 | [2] -0.123 | [3] 0.013 | [4] -0.03 | [5] 0.001 | [6] -0.04 | [7] -0.016 | [8] -0.109 | [9] 0.039 | [10] 0.033

LEMD3 (UniProt Q9Y2U8)
inactive: [1] -0.014 | [2] 0.013 | [3] -0.057 | [4] 0.062 | [5] 0.068 | [6] -0.111 | [7] 0.027 | [8] 0.039 | [9] 0.026 | [10] -0.075

ITPRIP (UniProt Q8IWB1)
inactive: [1] -0.028 | [2] 0.016 | [3] -0.116 | [4] 0.034 | [5] 0.011 | [6] -0.037 | [7] 0.034 | [8] -0.084 | [9] -0.009 | [10] 0.013

LTN1 isoform 3 (UniProt O94822)
inactive: [1] -0.016 | [2] -0.114 | [3] -0.042 | [4] 0.196 | [5] 0.01 | [6] -0.114 | [7] 0.158 | [8] -0.012 | [9] 0.047 | [10] -0.057

LUC7L3 (UniProt O95232)
UniProt O95232, sequence (O95232 whole entry, looked up): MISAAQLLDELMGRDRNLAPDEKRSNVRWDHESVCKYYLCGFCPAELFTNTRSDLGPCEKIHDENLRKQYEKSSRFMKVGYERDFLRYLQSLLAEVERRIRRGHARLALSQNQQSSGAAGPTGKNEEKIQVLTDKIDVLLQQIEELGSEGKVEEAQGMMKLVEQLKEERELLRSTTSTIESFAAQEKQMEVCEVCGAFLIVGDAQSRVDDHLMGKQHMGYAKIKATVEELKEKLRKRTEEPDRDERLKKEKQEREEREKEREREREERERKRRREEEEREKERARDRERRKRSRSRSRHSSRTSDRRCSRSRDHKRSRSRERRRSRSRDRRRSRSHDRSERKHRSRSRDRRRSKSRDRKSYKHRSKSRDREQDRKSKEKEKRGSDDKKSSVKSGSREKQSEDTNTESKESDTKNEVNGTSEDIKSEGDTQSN
inactive: [1] -0.003 | [2] 0.013 | [3] -0.049 | [4] -0.007 | [6] -0.113 | [7] -0.008 | [8] -0.048 | [9] 0.028 | [10] -0.003
active: [5] -0.314

KPNB1 (UniProt Q14974)
inactive: [1] -0.076 | [2] -0.21 | [3] -0.01 | [4] 0.031 | [5] 0.043 | [6] -0.039 | [7] 0.126 | [8] 0.032 | [9] 0.201 | [10] -0.063

MAP2K7 isoform 4 (UniProt O14733)
inactive: [1] 0.063 | [2] 0.026 | [3] -0.028 | [4] -0.002 | [5] -0.04 | [6] -0.012 | [7] 0.036 | [8] -0.001 | [9] 0.013 | [10] -0.01

KMT2C isoform 3 (UniProt Q8NEZ4)
inactive: [1] -0.026 | [2] -0.02 | [3] -0.084 | [4] -0.029 | [5] 0.009 | [6] -0.043 | [7] -0.043 | [8] -0.046 | [9] -0.012 | [10] 0.035

MGST1 (UniProt P10620)
inactive: [1] 0.042 | [2] -0.013 | [3] 0.01 | [4] -0.174 | [5] 0.009 | [6] -0.037 | [7] 0.003 | [8] 0.021 | [9] -0.147 | [10] 0.018

KHDC4 (UniProt Q7Z7F0)
inactive: [1] -0.139 | [2] 0.027 | [3] -0.15 | [4] 0.052 | [5] 0.019 | [6] -0.058 | [7] -0.058 | [8] 0.023 | [9] 0.008 | [10] -0.023

MAP2K3 isoform 3 (UniProt P46734)
UniProt P46734, sequence (P46734 whole entry, looked up): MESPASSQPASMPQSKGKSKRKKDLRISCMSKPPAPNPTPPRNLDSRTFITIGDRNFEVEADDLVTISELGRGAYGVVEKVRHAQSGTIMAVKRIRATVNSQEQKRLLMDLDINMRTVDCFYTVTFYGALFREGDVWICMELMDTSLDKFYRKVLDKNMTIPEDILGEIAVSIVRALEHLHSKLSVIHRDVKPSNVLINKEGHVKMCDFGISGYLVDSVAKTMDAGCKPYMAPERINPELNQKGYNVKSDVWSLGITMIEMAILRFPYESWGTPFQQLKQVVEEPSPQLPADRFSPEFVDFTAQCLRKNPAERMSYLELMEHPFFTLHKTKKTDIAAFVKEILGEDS
inactive: [1] 0.024 | [2] 0.017 | [3] -0.029 | [4] -0.045 | [5] -0.025 | [6] -0.063 | [7] 0.058 | [8] -0.061 | [9] -0.02 | [10] 0.003

LRFN1 (UniProt Q9P244)
active: [3] -0.44
inactive: [1] 0.053 | [2] -0.08 | [4] -0.006 | [5] -0.24 | [6] -0.048 | [7] 0.062 | [8] -0.028 | [9] -0.227 | [10] -0.069

IL27RA (UniProt Q6UWB1)
UniProt Q6UWB1, sequence (Q6UWB1 whole entry, looked up): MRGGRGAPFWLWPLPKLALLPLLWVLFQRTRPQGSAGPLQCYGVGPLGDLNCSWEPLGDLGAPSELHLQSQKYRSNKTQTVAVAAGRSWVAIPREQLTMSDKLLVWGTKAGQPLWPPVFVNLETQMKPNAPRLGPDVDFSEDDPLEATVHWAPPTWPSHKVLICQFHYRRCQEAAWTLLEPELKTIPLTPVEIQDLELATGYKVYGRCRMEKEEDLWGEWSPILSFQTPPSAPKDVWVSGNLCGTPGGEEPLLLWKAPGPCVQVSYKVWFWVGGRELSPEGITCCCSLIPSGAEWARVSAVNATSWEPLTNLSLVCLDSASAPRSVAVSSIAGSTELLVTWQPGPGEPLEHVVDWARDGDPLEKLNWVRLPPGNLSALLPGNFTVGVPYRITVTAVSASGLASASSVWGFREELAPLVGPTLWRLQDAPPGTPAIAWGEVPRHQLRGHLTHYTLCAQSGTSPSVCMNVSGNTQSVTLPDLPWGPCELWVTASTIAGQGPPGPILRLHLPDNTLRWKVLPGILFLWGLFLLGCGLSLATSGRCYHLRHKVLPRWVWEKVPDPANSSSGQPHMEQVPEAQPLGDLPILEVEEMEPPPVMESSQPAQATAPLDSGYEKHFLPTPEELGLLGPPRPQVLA
inactive: [1] 0.062 | [2] 0.014 | [3] -0.025 | [4] 0.063 | [5] 0.056 | [6] -0.097 | [7] -0.03 | [8] 0.065 | [9] -0.023 | [10] 0

MCL1 (UniProt Q07820)
UniProt Q07820, sequence (Q07820 whole entry, looked up): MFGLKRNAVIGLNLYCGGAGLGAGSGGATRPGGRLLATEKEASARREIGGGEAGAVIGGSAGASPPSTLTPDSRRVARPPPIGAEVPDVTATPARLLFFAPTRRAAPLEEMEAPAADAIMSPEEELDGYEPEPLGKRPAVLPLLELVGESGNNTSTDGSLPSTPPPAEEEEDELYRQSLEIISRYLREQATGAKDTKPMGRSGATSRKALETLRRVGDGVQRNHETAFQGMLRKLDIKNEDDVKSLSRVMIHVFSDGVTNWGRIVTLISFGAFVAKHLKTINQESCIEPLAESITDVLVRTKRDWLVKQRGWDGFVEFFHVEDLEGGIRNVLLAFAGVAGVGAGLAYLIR
inactive: [1] 0.011 | [2] -0.114 | [3] -0.056 | [4] 0.268 | [5] -0.022 | [6] -0.015 | [7] 0.029 | [8] -0.063 | [9] 0.004 | [10] 0.047

KRAS isoform 2 (UniProt P01116)
UniProt P01116, sequence (P01116 whole entry, looked up): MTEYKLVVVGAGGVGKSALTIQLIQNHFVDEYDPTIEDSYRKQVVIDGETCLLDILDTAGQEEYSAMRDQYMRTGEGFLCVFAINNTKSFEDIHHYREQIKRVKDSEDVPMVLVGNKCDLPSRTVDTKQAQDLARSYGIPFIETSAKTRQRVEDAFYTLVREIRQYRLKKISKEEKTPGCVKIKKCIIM
inactive: [1] 0.039 | [2] 0.045 | [3] -0.062 | [4] -0.036 | [5] 0.027 | [6] 0.013 | [7] -0.028 | [8] 0.011 | [9] 0.043 | [10] 0.02

KIFBP (UniProt Q96EK5)
inactive: [1] -0.039 | [2] 0.029 | [3] -0.021 | [4] -0.01 | [5] 0.02 | [6] -0.092 | [7] 0.045 | [8] -0.019 | [9] 0.049 | [10] -0.134

MAPK14 (UniProt Q16539)
inactive: [1] 0.261 | [2] 0.001 | [3] 0.014 | [4] 0.074 | [5] 0.546 | [6] -0.137 | [7] -0.02 | [8] -0.03 | [9] 0.684 | [10] -0.055

LSS (UniProt P48449)
active: [7] 0.595
inactive: [1] 0.172 | [2] 0.016 | [3] -0.066 | [4] 0.103 | [5] -0.091 | [6] -0.015 | [8] -0.001 | [9] 0.118 | [10] 0.074

LIMA1 isoform 4 (UniProt Q9UHB6)
inactive: [1] 0.046 | [2] -0.109 | [3] 0.111 | [4] 0.014 | [5] -0.033 | [6] -0.015 | [7] 0.074 | [8] -0.089 | [9] 0.017 | [10] 0.01

ILVBL (UniProt A1L0T0)
inactive: [1] -0.022 | [2] 0.135 | [3] -0.162 | [4] -0.02 | [5] 0.002 | [6] -0.054 | [7] -0.024 | [8] 0.052 | [9] 0.059 | [10] 0.019

MAIP1 (UniProt Q8WWC4)
inactive: [1] 0.03 | [2] 0.06 | [3] -0.058 | [4] 0.028 | [5] 0.002 | [6] -0.054 | [7] -0.039 | [8] -0.04 | [9] 0.048 | [10] 0.008

MIF (UniProt P14174)
UniProt P14174, sequence (P14174 whole entry, looked up): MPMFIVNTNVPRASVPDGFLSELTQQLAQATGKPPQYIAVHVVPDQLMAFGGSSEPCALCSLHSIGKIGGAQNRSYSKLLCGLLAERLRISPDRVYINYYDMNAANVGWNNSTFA
inactive: [1] -0.029 | [2] -0.005 | [3] -0.001 | [4] -0.065 | [5] 0.82 | [6] -0.019 | [7] 0.026 | [8] -0.105 | [9] -0.058 | [10] 0.06

KIF3B (UniProt O15066)
inactive: [1] -0.068 | [2] 0.005 | [3] -0.011 | [4] 0.002 | [5] 0.069 | [6] 0.028 | [7] -0.189 | [8] -0.063 | [9] 0.034 | [10] -0.043

IPO7 (UniProt O95373)
UniProt O95373, sequence (O95373 whole entry, looked up): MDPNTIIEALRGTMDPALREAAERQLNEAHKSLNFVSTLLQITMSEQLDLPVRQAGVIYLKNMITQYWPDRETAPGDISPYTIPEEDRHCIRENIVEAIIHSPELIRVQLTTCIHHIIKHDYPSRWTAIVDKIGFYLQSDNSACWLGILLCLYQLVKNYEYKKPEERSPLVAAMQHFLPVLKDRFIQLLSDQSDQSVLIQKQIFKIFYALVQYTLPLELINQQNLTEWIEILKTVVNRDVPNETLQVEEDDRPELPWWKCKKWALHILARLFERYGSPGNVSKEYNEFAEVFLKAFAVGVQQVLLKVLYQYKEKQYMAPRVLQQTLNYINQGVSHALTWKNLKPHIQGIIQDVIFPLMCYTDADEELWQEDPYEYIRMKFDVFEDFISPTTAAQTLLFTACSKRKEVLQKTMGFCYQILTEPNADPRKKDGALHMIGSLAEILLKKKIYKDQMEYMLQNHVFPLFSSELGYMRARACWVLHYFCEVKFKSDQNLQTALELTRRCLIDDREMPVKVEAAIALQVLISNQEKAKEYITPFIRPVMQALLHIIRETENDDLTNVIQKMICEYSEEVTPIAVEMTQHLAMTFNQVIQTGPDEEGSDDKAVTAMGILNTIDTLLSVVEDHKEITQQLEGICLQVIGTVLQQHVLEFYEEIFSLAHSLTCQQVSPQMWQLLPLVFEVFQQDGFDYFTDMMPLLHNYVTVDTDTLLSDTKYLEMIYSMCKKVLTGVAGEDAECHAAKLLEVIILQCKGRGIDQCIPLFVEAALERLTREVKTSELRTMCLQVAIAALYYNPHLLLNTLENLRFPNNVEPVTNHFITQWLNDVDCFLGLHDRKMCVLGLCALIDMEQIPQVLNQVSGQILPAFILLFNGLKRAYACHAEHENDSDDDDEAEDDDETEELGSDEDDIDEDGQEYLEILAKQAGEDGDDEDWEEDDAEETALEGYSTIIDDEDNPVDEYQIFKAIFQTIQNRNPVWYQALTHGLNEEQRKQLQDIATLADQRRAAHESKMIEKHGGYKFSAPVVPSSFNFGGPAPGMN
inactive: [1] -0.004 | [2] -0.089 | [3] -0.146 | [4] 0.023 | [5] 0.01 | [6] -0.163 | [7] -0.083 | [8] -0.012 | [9] 0.052 | [10] -0.015

MAPK9 (UniProt P45984)
UniProt P45984, sequence (P45984 whole entry, looked up): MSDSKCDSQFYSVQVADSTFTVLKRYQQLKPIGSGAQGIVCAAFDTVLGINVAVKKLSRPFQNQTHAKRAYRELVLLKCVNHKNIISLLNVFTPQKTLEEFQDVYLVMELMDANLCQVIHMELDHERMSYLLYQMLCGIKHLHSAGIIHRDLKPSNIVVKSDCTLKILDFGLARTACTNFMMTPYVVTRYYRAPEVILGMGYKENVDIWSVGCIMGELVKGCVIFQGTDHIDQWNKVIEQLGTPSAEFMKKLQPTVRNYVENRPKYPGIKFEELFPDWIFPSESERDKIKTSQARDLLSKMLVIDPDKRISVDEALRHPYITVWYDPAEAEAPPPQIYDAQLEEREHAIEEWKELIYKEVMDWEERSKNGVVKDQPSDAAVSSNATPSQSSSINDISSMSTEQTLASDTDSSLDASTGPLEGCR
inactive: [1] -0.118 | [2] 0.046 | [3] 0.002 | [4] -0.013 | [6] 0.003 | [7] -0.02 | [8] 0 | [9] 0.018 | [10] 0.029
active: [5] 0.328

LPIN3 isoform 2 (UniProt Q9BQK8)
inactive: [1] -0.101 | [2] 0.171 | [3] -0.074 | [4] 0.093 | [5] -0.087 | [6] -0.022 | [7] 0.049 | [8] 0.049 | [9] 0.051 | [10] -0.012
